Source: PubChem BioAssay (several laboratories)
The list is not random: actives were taken first. Their share in the collection is about 3.3%.
FXN GAA850 act: frataxin GAA850 promoter activation; 360,000 tested, 0.56% active; activation, % at 6 µM; HEK293 lucGAA850 FXN promoter luciferase reporter, 24 h; percent of 10 µM SAHA response;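 active means activation above the average of all compounds screened plus 3 SD, cutoff fixed separately per campaign, cut at about 7.5% in these data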;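 further: 0% = DMSO wells and 100% = 10 µM SAHA wells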
MITF act: increases MITF-driven TRPM1 promoter luciferase signal; SK-MEL-5 TRPM1-promoter luciferase, 24 h; % of positive control, neutral wells = 0; activation, % at 12.5 µM; 300,000 tested, 0.75% active; AID 588334;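 active means mean activation of at least 80% with every replicate also reaching 80%; inconclusive means mean reaches 80% but some replicate falls short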;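 further: 0% = neutral control wells and 100% = parthenolide positive control wells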
Wnt act: activators of Wnt/beta-catenin signaling. Wnt/beta-catenin reporter cell assay, activator, plate reader. activation, % at 9.35 µM. 300,000 tested, 1.2% active; in the data active means activation above about 30%, passing the limit was not always enough; inconclusive means no clear call, values can overlap the other calls;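 further: 0% = neutral control wells and 100% = positive control wells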
C2C12 statin: suppression of simvastatin myotoxicity; C2C12 myotubes + simvastatin, ATP luminescence, 48 h; scaled: DMSO 0, geranylgeraniol control 100; AID 602340; 330,000 tested, 0.78% active; rescue of ATP level, % at 7.49 µM;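 active means mean ATP rescue above about 67%, or every replicate alone reaching that limit, limit read from the data, passing the limit was not always enough; inconclusive means no clear call, values can overlap the other calls; inactive means mean under the limit and some replicate under it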;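 further: myotubes were challenged with 10 µM simvastatin during compound exposure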
esBAF inh: inhibitors of esBAF chromatin remodeling in mouse ES cells; AID 602393; 350,000 tested, 2% active; reporter increase, % at 12.5 µM; Bmi1-luciferase knock-in reporter, 24 h; 100% = twice the neutral-well signal; in the data active means activation above about 40%; inconclusive means no clear call, values can overlap the other calls;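 further: 0% = median of the plate's neutral control wells and 100% = double that signal; a rise in the Bmi1 reporter signal indicates esBAF inhibition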
The depositor's hits bear a star; ? = inconclusive; nt = no result shown.

SMILES	FXN GAA850 act	MITF act	Wnt act	C2C12 statin	esBAF inh
Cc1ccnc(N/C=C/C(=O)c2ccc(Br)cc2)c1	6	72	39*	-1	-4
COc1ccc(C(=O)c2nc3c(n2O)CCCC3)cc1OC	0	-6	-1	122*	-8
C[C@H](CO)N1C[C@H](C)[C@H](CN(C)C(=O)C2CCCCC2)Oc2cc(-c3cccnc3)ccc2S1(=O)=O	nt	nt	nt	6	5
O=C(COc1cccc(NC(=O)c2ccco2)c1)c1ccccc1	0	nt	12	4	50*
Cc1ccc(Nc2nc(C)cs2)cc1	4	55	58*	-89	20
O=C(C[C@H]1C[C@@H]2c3cc(NC(=O)Nc4ccccc4)ccc3O[C@@H]2[C@@H](CO)O1)NC1CCCCC1	nt	nt	nt	5	6
COc1ccc(OCc2cc(C(=O)N3CCN(CC(=O)N(C)C)CC3)no2)c(Cl)c1	2	20	-1	7	8
Cc1cc(NC(=O)CSc2nc3ccsc3c(=O)n2Cc2ccccn2)n[nH]1	2	56	0	93*	21
CSc1nc2c(c(=O)[nH]1)CCCC2	0	3	nt	119*	-3
O=C(Nc1ccc2c(c1)CCC2)c1cnc(Cl)c(Cl)c1	7	56	-1	nt	nt
COc1cc(OC)c2c(=O)cc(-c3cccnc3)oc2c1	2	13	0	9	1
COCCSc1nnc(NC(=O)c2ccc3c(c2)OCO3)s1	1	38	47*	nt	nt
COc1ccc(NC(=O)Nc2ccc3c(c2)[C@@H]2C[C@@H](CC(=O)NCCc4ccccc4)O[C@H](CO)[C@@H]2O3)cc1	nt	nt	nt	-3	8
N#Cc1ccccc1OCC(=O)Nc1ccc2c(c1)OCO2	1	nt	3	15	65*
CCC(C)NC(=O)c1cc(CC(C)C)on1 (configuration not stated)	1	nt	10	9	54*
Fc1ccc(C[n+]2csc3ccccc32)cc1	3	-12	-2	74*	6
COc1ccccc1N1Cc2ccc(OC)c(OC)c2C1=O	-2	2	3	10	4
O=C(NCC[C@H]1CC[C@H](NS(=O)(=O)c2cccc(F)c2)[C@H](CO)O1)c1cnccn1	nt	nt	nt	-1	-4
C[C@H]1CCCCO[C@H](CN(C)C(=O)C2CCCCC2)[C@@H](C)CN([C@@H](C)CO)C(=O)c2cc(NC(=O)Cc3ccccc3)ccc2O1	nt	nt	nt	80*	2
O=C(N/N=C/c1ccccn1)c1ccccc1	4	30	6	nt	nt
O=C(Nc1ccccc1)C1=C[C@@H](c2ccc3c(c2)OCO3)C[C@@H](OCCCCO)O1	4	73	22	-2	67*
CCOC(=O)c1[nH]c2ccc(OC)cc2c1NC(=O)c1cccc(OC)c1	1	-2	nt	nt	nt
CCOC(=O)c1sc(Nc2ccc(F)cc2)nc1C	3	25	-5	nt	nt
Cc1noc(C)c1NC(=O)Nc1ccc2c(c1)C(=O)N([C@@H](C)CO)C[C@@H](C)[C@H](CN(C)C(=O)Nc1ccc(C(F)(F)F)cc1)O2	nt	nt	nt	-2	7
O=c1oc2ccccc2c(Nc2cccc(O)c2)c1[N+](=O)[O-]	1	-20	-3	132*	0
SMILES	FXN GAA850 act	MITF act	Wnt act	C2C12 statin	esBAF inh
COc1ccc(S(=O)(=O)N(C)C[C@@H]2Oc3ccc(NC(=O)Cn4cnnn4)cc3CC(=O)N([C@H](C)CO)C[C@@H]2C)cc1	nt	nt	nt	-22	0
O=C(CSc1nnc(COc2ccccc2)n1Cc1ccco1)c1ccc(F)cc1	-1	0	-6	3	6
CCCNC(=O)c1noc2c1CCc1ccccc1-2	4	?	11	-6	?
COc1ccc(Cc2nc3ccc(C(=O)NC(C)C)cc3o2)cc1	4	nt	27	-1	51*
CC(=O)Nc1cc(C(=O)OCC(=O)c2ccc(C)cc2)ccc1C	6	64	?	6	78*
Nc1nc(-c2ccc3c(c2)CCO3)cs1	3	52	34*	nt	nt
O=C(c1cccc(Cl)c1)c1nn(-c2ccccc2)c(=O)cc1C(F)(F)F	-2	-19	nt	105*	4
O=C(c1ccc(S(=O)(=O)NCc2ccco2)cc1)N1CCCC1	1	-2	-1	2	-4
CCOc1ccccc1C(=O)N[C@H](C(=O)Nc1nc2c(s1)CCCC2)C(C)C	1	-13	-1	nt	nt
